Compounds with a hit are over-represented: about 1.9% of the library has one in this group of screens.
dFosB act-1: mouse delta FosB homodimer activation; 0.99% of 340,000 active; purified delta FosB, TAMRA-CDK5 oligo fluorescence polarization; percent of positive-control signal above neutral wells; P13346; activation, % at 25 µM;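 active = mean activation above about 17%, with every replicate also reaching it, limit read from the data, passing the limit was not always enough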
14-3-3 Bad inh: disrupts binding of bovine 14-3-3 zeta to phospho-Bad peptide. P63103. TR-FRET 14-3-3zeta/Dy647-pBad peptide displacement, 1 h. inhibition, % at 21.7 µM. 0.71% of 220,000 active. AID 781;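 active = inhibition above about 70%, limit read from the data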;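 note: 0% = full 14-3-3 plus peptide FRET controls and 100% = background without 14-3-3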
NCF1 inh: blocks human p47phox regulatory protein of NADPH oxidases. P14598. p47phox/p22phox peptide binding, fluorescence polarization, 2 h. inhibition, % at 24.7 µM. 0.53% of 220,000 active. AID 1274;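 active = inhibition above about 30%, limit read from the data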;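 note: 0% = p47phox with labelled peptide and 100% = labelled peptide alone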
Efa HMGR inh: inhibitors of class II HMG-CoA reductase from Enterococcus faecalis. inhibition, % at 10 µM. purified E. faecalis HMGR, NADPH absorbance 340 nm kinetic. 0.41% of 190,000 active;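 active = inhibition above a set limit, the median over all tested compounds plus 3 SD, cut at about 9.5% in these data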;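 note: enzyme runs in reverse so mevalonate oxidation gives rising NADPH absorbance; 0% = complete reaction with DMSO and 100% = background rate lacking mevalonate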
dFosB act-2: activators of mouse delta FosB homodimer DNA binding. shares compounds with dFosB act-1. purified delta FosB, TAMRA-CDK5 oligo fluorescence polarization; normalised: neutral wells 0, positive control 100. activation, % at 24.9 µM. 2,400 tested, under 10 active. AID 588690;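 active = highest replicate activation at or above 34% and every replicate reaching that threshold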;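 note: higher polarization means more probe DNA bound by delta FosB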
Active calls of the source: *; . = no result given.

SMILES	dFosB act-1	14-3-3 Bad inh	NCF1 inh	Efa HMGR inh	dFosB act-2
COc1cc(Br)cc(CN2CCN(C)CC2)c1O	-3.0	43.8	-11.2	-6.7	.
CN1/C(=C\C=Nc2ccccc2)C(C)(C)c2ccccc21	25.9*	-8.0	-144.9	-0.7	5.5
Cc1cc(NC(=O)COC(=O)c2c(C)nn(Cc3ccccc3)c2C)no1	-1.5	-2.5	-11.9	1.7	.
Cc1cc(NC(=O)COC(=O)c2c(C)nn(Cc3ccccc3Cl)c2Cl)no1	46.2*	-13.4	-13.3	-7.5	-13.4
Cc1c2cnn(CC(=O)N3CCC4(CC3)OCCO4)c(=O)c2c(C)n1Cc1ccccc1Cl	-3.9	.	.	.	.

Bioassay records deposited in PubChem by several laboratories.
